Experimental data from PubChem BioAssay (EPA / NIEHS).
Activity calls are given as the source filed them. The calls were made as follows: active = hit-call score of the fitted dose curve at least 0.9, where 1 is the maximum; inactive = score below 0.9.

Experiment: CCTE_Shafer_MEA_acute_burst_number: CCTE's Neural Acute Assay for Single-Electrode Bursts, Shafer Lab (AID 2284013)
Description: CCTE_Shafer_MEA_acute assay is conducted using Axion Biosystems 48 well microelectrode array (MEA) plates and Maestro recording system. Each well of the MEA plate contains a grid of 16 microelectrodes embedded in the culture surface. Electrically active cells, such as neurons, can be cultured over the electrodes, and electrical activity in these cells can be recorded extracellularly. The spontaneous firing of neurons is captured from each electrode on a microsecond timescale providing both temporally and spatially precise data. […] The CCTE_Shafer_MEA_acute assay uses primary cultures of rat cortical neurons. As these cultures mature over time, neural networks develop functional activity and form cohesive networks in which electrical activity can be highly coordinated. Baseline 40-minute recordings are made on days post-plating 13 or 15, followed by a secondary 40-minute recording after chemical exposure.CCTE_Shafer_MEA_acute_burst_number is a component of the CCTE_Shafer_MEA_acute assay. It measures the total number of single-electrode bursts (temporally-clustered groups of action potential firing) during a recording in a microelectrode array (MEA) using Axion Biosystems Maestro 768 channel amplifier with the AxIS adaptive spike detector. The recordings before and after chemical treatment are used to calculate a percent change in the burst number in each well.Data from the assay component CCTE_Shafer_MEA_acute_burst_number was analyzed into 1 assay endpoint. This assay endpoint, CCTE_Shafer_MEA_acute_burst_number, was analyzed in the negative analysis fitting direction relative to DMSO as the negative control and baseline of activity. Using a type of functional reporter, gain or loss-of-signal activity can be used to understand electrical activity.
Spontaneous activity in the cortical cultures was recorded using an Axion Biosystems Maestro 768 channel amplifier and Axion Integrated Studios (AxIS) v1.8 (or later) software. The amplifier recorded from all channels simultaneously (gain = 1200 x; sampling rate = 12.5 kHz/channel): raw signals were filtered with a Butterworth band-pass filter (300-5000 Hz), which filters out slower local field potentials leaving only fast potentials, i.e., "spikes", arising from extracellular currents associated with action potentials (Pine 2006; Wheeler and Nam 2011). On-line spike detection of filtered signals was conducted with the AxIS adaptive spike detector, using a threshold of 8x the root mean squared (rms) noise on each channel. Any electrodes with rms noise levels greater than 5 uV were grounded (e.g., no data were recorded). Once grounded, an electrode was grounded for the duration of the experiment. All recordings were conducted at 37 C. Wells were deemed usable if on the day of the exposure >/= 10 electrodes were active (defined as >/= 5 spikes/min). On DIV 13 or 15, a minimum of three wells from one cortical culture preparation were treated with each compound (0.03-40 uM). Prior to recording baseline activity, each mwMEA plate was placed in the Maestro at 37 C and allowed to sit for 20 min while firing rates stabilized. Baseline activity (40 min) was recorded before the addition of each compound. An additional 40 min of spontaneous activity was recorded in the presence of each compound. Changes in network parameters relative to baseline were assessed following compound treatment.

Question: For `CCNc1nc(N)nc(Cl)n1`, which outcome is on record?
Answer: Its outcome is “inactive”.

Question: With `C=CCOC(Cn1ccnc1)c1ccc(Cl)cc1Cl` (centres undefined) as the compound, how does the AC50 read?
Answer: Its AC50 is 3.97 µM (active).

Question: Which outcome does the source give for `OB(O)O` here?
Answer: The outcome was “inactive”.

Question: With `CCCCC(CC)CN1C(=O)C2C3C=CC(C3)C2C1=O` (centres undefined) as the compound, how does the outcome read?
Answer: The outcome was “inactive”.

Question: Which AC50 does the source give for `CC(C)CCCCCCc1ccc(O)cc1` here?
Answer: Its AC50 is 6.34 µM (active).

Question: With `O=C(c1ccc(O)cc1O)c1ccc(O)cc1O` as the compound, how does the outcome read?
Answer: The outcome was “inactive”.

Question: With `COC(=O)c1ccccc1C(=O)O` as the compound, how does the outcome read?
Answer: Its outcome is “inactive”.

Question: For `N#CSCSc1nc2ccccc2s1`, which outcome is on record?
Answer: Its outcome is “inactive”.

Question: For `O=C(O)c1ccccc1`, which outcome is on record?
Answer: Its outcome is “inactive”.

Question: For `O=C(Nc1ccc([N+](=O)[O-])cc1Cl)c1cc(Cl)ccc1O`, which AC50 is on record?
Answer: Its AC50 is 0.0944 µM (active).

Question: Which outcome does the source give for `CCCN(CCC)c1c([N+](=O)[O-])cc(C(F)(F)F)c(N)c1[N+](=O)[O-]` here?
Answer: Its outcome is “inactive”.

Question: Which AC50 does the source give for `Cc1nn(C)c(Oc2ccccc2)c1C=NOCc1ccc(C(=O)OC(C)(C)C)cc1` here?
Answer: Its AC50 is 0.003 µM (active).

Question: Which outcome does the source give for `C#CCOC(=O)[C@@H](C)Oc1ccc(Oc2ncc(Cl)cc2F)cc1` here?
Answer: Its outcome is “inactive”.

Question: Which AC50 does the source give for `CC(C)(c1ccc(O)cc1)c1ccc(O)cc1` here?
Answer: The AC50 was 6.17 µM (active).

Question: Which outcome does the source give for `CC1(C)C(C=C(Cl)Cl)C1C(=O)OCc1cccc(Oc2ccccc2)c1` (centres undefined) here?
Answer: Its outcome is “inactive”.

Question: Which outcome does the source give for `O=C(c1ccccc1)C1CCCCC1` here?
Answer: The outcome was “inactive”.

Question: Which outcome does the source give for `CC(C)(C)[C@@H](O)[C@@H](Cc1ccc(Cl)cc1)n1cncn1` here?
Answer: Its outcome is “inactive”.

Question: Which outcome does the source give for `CSC(=O)c1cccc2nnsc12` here?
Answer: The outcome was “inactive”.

Question: With `Oc1ccc(C(c2ccc(O)cc2)C(Cl)(Cl)Cl)cc1` as the compound, how does the AC50 read?
Answer: Its AC50 is 2.22 µM (active).
